A number with no mark means an inactive call. For some of these results: Entries with a potency or affinity are not part of this list. The source made the active and inactive calls. Unless noted, how the calls were made is not given here.
Key:
[1] = antimalarial activity against Dd2 strain (AID 2302;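 active means growth inhibition above 50% at the single 2 µM test dose, taken to imply half-maximal potency below 2 µM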;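 further: 0% = DMSO untreated growth and 100% = chloroquine plus artemisinin killed control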); conditions: P. falciparum Dd2 in RBCs, LDH growth readout, 72 h; at 2 µM; stronger effect = higher value
[2] = biological target: L-lactate dehydrogenase (Plasmodium falciparum (isolate CDC / Honduras)) (UniProt Q27743); assay: PfLDH activity inhibition – cell lysate, 3D7 strain, counter-screen for P. falciparum growth inhibition project (AID 2304);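 further: 0% = vehicle and 100% = reference inhibitor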; conditions: P. falciparum 3D7 crude extract, LDH APAD/NBT absorbance; at 2 µM; stronger effect = higher value
L-lactate dehydrogenase (Plasmodium falciparum (isolate CDC / Honduras)), sequence (Q27743 whole entry, looked up): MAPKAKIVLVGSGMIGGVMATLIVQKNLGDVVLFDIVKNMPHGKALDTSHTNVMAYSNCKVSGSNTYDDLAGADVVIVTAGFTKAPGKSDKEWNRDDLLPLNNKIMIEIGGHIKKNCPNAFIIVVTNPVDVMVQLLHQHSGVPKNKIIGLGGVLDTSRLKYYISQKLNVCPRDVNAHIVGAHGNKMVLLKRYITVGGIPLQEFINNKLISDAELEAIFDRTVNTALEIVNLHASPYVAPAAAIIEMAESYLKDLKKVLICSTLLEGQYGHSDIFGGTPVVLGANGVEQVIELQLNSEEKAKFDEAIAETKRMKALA

[3] = inhibition of 3D7 malaria parasite growth – strain 3D7 (AID 2306);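 further: 0% = DMSO wells and 100% = chloroquine plus artemisinin control wells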; conditions: P. falciparum 3D7 erythrocytic growth, LDH absorbance, 72 h; at 2 µM; stronger effect = higher value
[4] = biological target: Calcium-dependent protein kinase 1 (Plasmodium falciparum (isolate 3D7)) (UniProt P62344); assay: PfCDPK1 kinase inhibitors, biochemical, TCAMS library (AID 1159585; cut-off not given, nearly all actives have IC50 up to about 0.98 µM;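 further: inhibitors leave more ATP so luminescence rises with inhibition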); conditions: recombinant PfCDPK1, Kinase-Glo ATP depletion luminescence
Calcium-dependent protein kinase 1 (Plasmodium falciparum (isolate 3D7)), sequence (P62344 whole entry, looked up): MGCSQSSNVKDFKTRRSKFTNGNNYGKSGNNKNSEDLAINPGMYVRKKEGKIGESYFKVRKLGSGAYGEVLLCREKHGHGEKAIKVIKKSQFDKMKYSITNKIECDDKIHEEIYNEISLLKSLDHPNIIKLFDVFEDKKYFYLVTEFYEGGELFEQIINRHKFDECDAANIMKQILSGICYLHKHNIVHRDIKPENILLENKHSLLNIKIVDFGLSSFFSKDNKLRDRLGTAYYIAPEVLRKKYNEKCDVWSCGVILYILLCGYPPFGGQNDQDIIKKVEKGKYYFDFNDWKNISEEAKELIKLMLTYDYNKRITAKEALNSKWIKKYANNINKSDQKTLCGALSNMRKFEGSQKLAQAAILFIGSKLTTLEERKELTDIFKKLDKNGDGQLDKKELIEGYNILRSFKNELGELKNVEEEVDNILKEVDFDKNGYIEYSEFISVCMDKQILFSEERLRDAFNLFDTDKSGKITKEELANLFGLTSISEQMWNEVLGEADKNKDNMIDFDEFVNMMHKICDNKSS

[5] = biological target: Plasmodium falciparum protein kinase 6 (PK6, PF3D7_1337100) (UniProt Q8IDW1); assay: PfPK6 kinase inhibitors, biochemical, TCAMS library (AID 1159586); conditions: recombinant PfPK6, Kinase-Glo ATP depletion luminescence
Plasmodium falciparum protein kinase 6 (PK6, PF3D7_1337100), sequence (Q8IDW1 1-305): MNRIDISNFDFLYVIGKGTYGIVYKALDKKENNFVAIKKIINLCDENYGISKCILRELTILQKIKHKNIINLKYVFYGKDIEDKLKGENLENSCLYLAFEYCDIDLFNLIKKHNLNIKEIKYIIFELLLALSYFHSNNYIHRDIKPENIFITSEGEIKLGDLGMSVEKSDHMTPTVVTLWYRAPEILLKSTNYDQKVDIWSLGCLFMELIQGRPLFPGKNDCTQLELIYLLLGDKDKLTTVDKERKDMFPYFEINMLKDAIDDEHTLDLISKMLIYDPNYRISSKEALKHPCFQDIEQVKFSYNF

[6] = biological target: Protein kinase 7 (PK7), Plasmodium falciparum 3D7 (PF3D7_0213400) (UniProt Q7YTF7); assay: inhibition of Plasmodium PK7 catalytic activity – biochemical, TCAMS antimalarial set, Kinase-Glo luminescence (AID 1159587); conditions: recombinant PfPK7, Kinase-Glo ATP depletion luminescence
Protein kinase 7 (PK7), Plasmodium falciparum 3D7 (PF3D7_0213400), sequence (Q7YTF7 1-343): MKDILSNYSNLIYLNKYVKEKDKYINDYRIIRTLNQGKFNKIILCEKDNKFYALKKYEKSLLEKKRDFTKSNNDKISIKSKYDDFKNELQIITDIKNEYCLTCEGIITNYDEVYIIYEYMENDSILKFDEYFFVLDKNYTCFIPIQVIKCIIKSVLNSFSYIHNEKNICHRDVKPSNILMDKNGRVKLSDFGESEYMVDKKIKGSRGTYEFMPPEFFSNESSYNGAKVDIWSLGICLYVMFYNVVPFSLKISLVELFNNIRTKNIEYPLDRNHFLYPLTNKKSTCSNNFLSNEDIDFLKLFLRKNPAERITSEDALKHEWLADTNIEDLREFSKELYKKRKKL

[7] = biological target: Calcium-dependent protein kinase 4 (Plasmodium falciparum (isolate 3D7)) (UniProt Q8IBS5); assay: PfCDPK4 kinase inhibitors, biochemical, TCAMS library (AID 1159588; cut-off not given, nearly all actives have IC50 up to about 0.91 µM); conditions: recombinant PfCDPK4, Kinase-Glo ATP depletion luminescence
Calcium-dependent protein kinase 4 (Plasmodium falciparum (isolate 3D7)), sequence (Q8IBS5 whole entry, looked up): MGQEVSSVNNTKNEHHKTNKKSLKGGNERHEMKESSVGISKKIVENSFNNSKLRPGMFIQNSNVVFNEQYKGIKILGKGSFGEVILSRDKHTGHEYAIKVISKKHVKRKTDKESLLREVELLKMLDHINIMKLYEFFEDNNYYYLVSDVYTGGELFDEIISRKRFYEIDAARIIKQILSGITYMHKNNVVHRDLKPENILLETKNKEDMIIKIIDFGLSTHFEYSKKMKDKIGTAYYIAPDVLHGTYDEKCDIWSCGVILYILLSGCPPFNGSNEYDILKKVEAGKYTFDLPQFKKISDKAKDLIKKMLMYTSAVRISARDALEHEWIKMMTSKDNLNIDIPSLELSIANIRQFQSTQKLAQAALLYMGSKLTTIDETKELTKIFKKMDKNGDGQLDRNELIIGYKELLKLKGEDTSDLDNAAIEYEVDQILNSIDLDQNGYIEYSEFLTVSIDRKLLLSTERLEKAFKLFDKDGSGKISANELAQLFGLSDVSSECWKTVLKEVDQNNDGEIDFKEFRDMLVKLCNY

Row | Compound | growth inhibition [1] | inhibition [2] [%] | growth inhibition [3] | outcome [4] | outcome [5] | outcome [6] | outcome [7]
1 | CC(C)C(=O)Nc1c(F)cc(F)cc1CCc1ccc(O)cc1 | 91% (active) | 2 | 90% (active) | inactive | inactive | inactive | inactive
2 | COc1ccc(C2c3ccccc3-c3nc(N)nc(N)c3C2C)cc1 (centres undefined) | 0% | 3 | 97% (active) | inactive | inactive | inactive | inactive
3 | Nc1nnc(-c2ccc(Cl)c(Br)c2)c(N)n1 | -3% | -3 | 86% (active) | inactive | inactive | inactive | inactive
4 | CN(Cc1cnc2nc(N)nc(N)c2n1)c1ccc(C(=O)N[C@H](CCC(=O)OC(C)(C)C)C(=O)N[C@@H](CCC(=O)OC(C)(C)C)C(=O)OC(C)(C)C)cc1 | 1% | -6 | 85% (active) | inactive | inactive | inactive | inactive
5 | C=CCOc1ccc(Cc2cnc(N)nc2N)cc1CCC | -1% | -1 | 93% (active) | inactive | inactive | inactive | inactive
6 | CCC1=C(C[C@H]2NCCc3cc(OC)c(OC)cc32)C[C@H]2c3cc(OC)c(OC)cc3CCN2C1 | 100% (active) | -2 | 102% (active) | inactive | inactive | inactive | inactive
7 | CC(=O)Oc1c(Cl)c(C)nc(C)c1-c1ccc(Oc2ccc(OC(F)(F)F)cc2)cc1 | 98% (active) | 5 | 97% (active) | inactive | inactive | inactive | inactive
8 | Nc1nc(N)c2c(ccc3c2ccn3Cc2cccc(F)c2)n1 | 99% (active) | -6 | 101% (active) | inactive | inactive | inactive | inactive
9 | COc1ccc(Cc2c(Cl)nc3nc(N)nc(N)c3c2C)c(OC)c1OC | -3% | -2 | 98% (active) | inactive | inactive | inactive | inactive
10 | Cc1ccc(Cc2cccc3nc(N)nc(N)c23)cc1 | 0% | -2 | 92% (active) | inactive | inactive | inactive | inactive
11 | Nc1ncc(-c2ccc(Br)cc2)c(N)n1 | 0% | 0 | 89% (active) | inactive | inactive | inactive | inactive
12 | COc1ccc2c(CNCCCCCCNCc3c(OC)ccc4cc(OC)ccc34)c(OC)ccc2c1 | 79% (active) | -7 | 101% (active) | inactive | inactive | inactive | inactive
13 | Cc1nc(C)c(-c2ccc(Oc3ccc(OC(F)(F)F)cc3)cc2)c(OC(=O)c2ccc(CN(C)C)cc2)c1Cl | 98% (active) | 6 | 98% (active) | inactive | inactive | inactive | inactive
14 | Cc1[nH]c(C)c(-c2ccc(Oc3ccc(Cl)c(Cl)c3)cc2)c(=O)c1Cl | 97% (active) | -1 | 100% (active) | inactive | inactive | inactive | inactive
15 | CCCCNCc1cc(Cl)c2ccccc2c1O | 100% (active) | 0 | 102% (active) | inactive | inactive | inactive | inactive
16 | Nc1ncc(-c2ccc(F)c(Cl)c2)c(N)n1 | -2% | 5 | 83% (active) | inactive | inactive | inactive | inactive
17 | CCN(c1ccc(O)c(CN2CCCCC2)c1)c1ccc([N+](=O)[O-])cn1 | 64% (active) | 2 | 94% (active) | inactive | inactive | inactive | inactive
18 | Cc1ccccc1OCCCc1c(C)nc(N)nc1N | 1% | -3 | 97% (active) | inactive | inactive | inactive | inactive
19 | Oc1ccc2c(CNC3CCCCC3)c(O)ccc2c1CNC1CCCCC1 | 101% (active) | -4 | 101% (active) | inactive | inactive | inactive | inactive
20 | CCCCCCCN(Cc1ccc(OC(C)(C)C(=O)OCC)cc1)C(=O)Cc1ccc(F)cc1F | 95% (active) | -3 | 93% (active) | inactive | inactive | inactive | inactive
21 | Cc1cccc(-c2c(C)nc(N)nc2N)c1 | -9% | -6 | 88% (active) | inactive | inactive | inactive | inactive
22 | CCC(C(C)C)n1ccc2c3c(N)nc(N)nc3ccc21 (centres undefined) | 95% (active) | 3 | 95% (active) | inactive | inactive | inactive | inactive

— PubChem BioAssay
